Results as given in PubChem BioAssay AID1159580 (chemical genetic matrix, 2015).
“And” between values parts separate entries of the source, which are not always exact repeats. Equal values may be shown once. About 2,000 (36%) of roughly 5,500 compounds were called active. Roughly 18% stayed inconclusive and do not appear here. No stated cut-off is given here; in the data, active means normalized growth mostly below about 0.91 (no sharp cut-off); inconclusive means no clear call, values can overlap the other calls; inactive means mostly above about 0.92. Some of the results follow.

Experiment: chemical genetic growth profiling, strain panel (AID 1159580);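 further: tested at 20 µM; growth read once vehicle control cultures reached saturation at 30 °C; 1 = growth at the plate median or of vehicle wells; lower values mean less growth of the strain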
Conditions: S. cerevisiae deletion strains, growth OD

Measured: normalized growth

COc1ccc2c(=O)c(CC(=O)O)coc2c1
inactive: locus YAL021C, strain ccr4, active compounds read low 1.01 | locus YAL026C, strain drs2, active compounds read low 0.984 | locus YAL030W, strain snc1, active compounds read low 0.983 | locus YBL061C, strain skt5, active compounds read low 0.989 | locus YBR009C, strain hhf1, active compounds read low 0.987 | locus YBR021W, strain FUR4, active compounds read low 1.02 | locus YBR023C, strain chs3, active compounds read low 0.999 | locus YBR171W, strain sec66, active compounds read low 0.956 | locus YBR229C, strain ROT2, active compounds read low 1 | locus YBR231C, strain swc5, active compounds read low 0.972 | locus YBR279W, strain paf1, active compounds read low 0.997 | locus YCL011C, strain gbp2, active compounds read low 0.995 | locus YCL016C, strain dcc1, active compounds read low 1.04 | locus YCL029C, strain bik1, active compounds read low 1 | locus YCL061C, strain MRC1, active compounds read low 1 | locus YCL069W, strain vba3, active compounds read low 0.975 | locus YCR088W, strain abp1, active compounds read low 0.971 | locus YDL005C, strain med2, active compounds read low 0.985 | locus YDL035C, strain GPR1, active compounds read low 1.03 | locus YDL040C, strain nat1, active compounds read low 0.979 | locus YDL074C, strain BRE1, active compounds read low 1.05 | locus YDL101C, strain DUN1, active compounds read low 0.987 | locus YDL134C, strain PPH21, active compounds read low 1.01 | locus YDL185W, strain tfp1, active compounds read low 0.984 | locus YDL192W, strain arf1, active compounds read low 1.01 | locus YDR001C, strain nth1, active compounds read low 0.995 | locus YDR069C, strain doa4, active compounds read low 0.953 | locus YDR101C, strain arx1, active compounds read low 1.04 | locus YDR137W, strain rgp1, active compounds read low 1 | locus YDR159W, strain sac3, active compounds read low 0.926 | locus YDR162C, strain NBP2, active compounds read low 1.05 | locus YDR195W, strain ref2 0.964 | locus YDR297W, strain sur2, active compounds read low 0.965 | locus YDR318W, strain mcm21, active compounds read low 0.991 | locus YDR334W, strain swr1, active compounds read low 0.968 | locus YDR335W, strain msn5, active compounds read low 0.987 | locus YDR388W, active compounds read low 1 | locus YDR392W, strain spt3, active compounds read low 0.939 | locus YDR502C, strain sam2, active compounds read low 0.991 | locus YEL003W, strain gim4, active compounds read low 0.98 | locus YEL037C, strain rad23, active compounds read low 0.977 | locus YEL061C, strain CIN8 (second series), active compounds read low 0.973 | locus YEL061C, strain CIN8, active compounds read low 1.01 | locus YER015W, strain faa2, active compounds read low 0.976 | locus YER016W, strain bim1, active compounds read low 0.986 | locus YER110C, active compounds read low 0.976 | locus YER111C, strain swi4, active compounds read low 0.981 | locus YER155C, strain BEM2 (second series), active compounds read low 0.981 | locus YER155C, strain BEM2, active compounds read low 0.989 | locus YER167W, strain BCK2, active compounds read low 1.01 | locus YFR010W, strain ubp6, active compounds read low 0.969 | locus YGL078C, strain dbp3, active compounds read low 0.96 | locus YGL086W, strain mad1, active compounds read low 1.02 | locus YGL167C, strain pmr1, active compounds read low 0.992 | locus YGL173C, strain kem1, active compounds read low 0.982 | locus YGL227W, strain vid30, active compounds read low 0.984 | locus YGL240W, strain doc1, active compounds read low 0.951 | locus YGL248W, strain PDE1, active compounds read low 1.01 | locus YGL253W, strain hxk2, active compounds read low 0.961 | locus YGR078C, strain PAC10, active compounds read low 1.01 | locus YGR135W, strain pre9, active compounds read low 0.949 | locus YGR252W, strain gcn5, active compounds read low 0.987 | locus YHR013C, strain ard1, active compounds read low 1.02 | locus YHR027C, strain rpn1, active compounds read low 0.969 | locus YHR030C, strain SLT2, active compounds read low 1.01 | locus YHR079C, strain IRE1 (second series), active compounds read low 0.984 | locus YHR079C, strain IRE1, active compounds read low 0.991 | locus YHR094C, strain hxt1, active compounds read low 0.983 | locus YHR129C, strain ARP1, active compounds read low 1 | locus YHR142W, strain chs7, active compounds read low 0.995 | locus YHR200W, strain rpn10, active compounds read low 1.01 | locus YIL066C, strain RNR3, active compounds read low 1 | locus YIL073C, strain SPO22, active compounds read low 0.974 | locus YIL125W, strain kgd1, active compounds read low 1 | locus YIR030C, strain dcg1, active compounds read low 1 | locus YJL092W, strain hpr5, active compounds read low 0.974 | locus YJL095W, strain BCK1 (second series), active compounds read low 0.962 | locus YJL095W, strain BCK1, active compounds read low 1.01 and 1.02 | locus YJL115W, strain asf1, active compounds read low 0.984 | locus YJL129C, strain trk1, active compounds read low 0.996 | locus YJL134W, strain LCB3, active compounds read low 0.999 | locus YJL154C, strain vps35, active compounds read low 0.987 | locus YJL164C, strain tpk1, active compounds read low 1.01 | locus YJL166W, strain qcr8, active compounds read low 0.973 | locus YJL168C, strain set2, active compounds read low 0.987 | locus YJL187C, strain SWE1 (second series), active compounds read low 0.993 | locus YJL187C, strain SWE1, active compounds read low 0.977 | locus YJR043C, strain POL32, active compounds read low 1.05
